The campaign covered roughly 370,000 compounds. About 400 (0.11%) were called active. Many of the other results were omitted from the sample, so actives are more common in it than they were. A number with no mark means an inactive call.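 Rule for the calls: active = activation at 10 µM reaching about 35% in either raw or pattern-adjusted values (limit read from the data); inactive = the rest.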

The target of this test is Atrial natriuretic peptide receptor 2 (Homo sapiens) (UniProt P20594). Kind of test: human GC-B receptor activators, primary screen, HEK293 GC-B cells, cGMP TR-FRET, EC30 CNP (AID 1920062). The settings on record: at 10 µM, active compounds read high, 0% at EC30 CNP, 100% saturating CNP.
Chain of Atrial natriuretic peptide receptor 2 (Homo sapiens) (P20594 whole entry, looked up): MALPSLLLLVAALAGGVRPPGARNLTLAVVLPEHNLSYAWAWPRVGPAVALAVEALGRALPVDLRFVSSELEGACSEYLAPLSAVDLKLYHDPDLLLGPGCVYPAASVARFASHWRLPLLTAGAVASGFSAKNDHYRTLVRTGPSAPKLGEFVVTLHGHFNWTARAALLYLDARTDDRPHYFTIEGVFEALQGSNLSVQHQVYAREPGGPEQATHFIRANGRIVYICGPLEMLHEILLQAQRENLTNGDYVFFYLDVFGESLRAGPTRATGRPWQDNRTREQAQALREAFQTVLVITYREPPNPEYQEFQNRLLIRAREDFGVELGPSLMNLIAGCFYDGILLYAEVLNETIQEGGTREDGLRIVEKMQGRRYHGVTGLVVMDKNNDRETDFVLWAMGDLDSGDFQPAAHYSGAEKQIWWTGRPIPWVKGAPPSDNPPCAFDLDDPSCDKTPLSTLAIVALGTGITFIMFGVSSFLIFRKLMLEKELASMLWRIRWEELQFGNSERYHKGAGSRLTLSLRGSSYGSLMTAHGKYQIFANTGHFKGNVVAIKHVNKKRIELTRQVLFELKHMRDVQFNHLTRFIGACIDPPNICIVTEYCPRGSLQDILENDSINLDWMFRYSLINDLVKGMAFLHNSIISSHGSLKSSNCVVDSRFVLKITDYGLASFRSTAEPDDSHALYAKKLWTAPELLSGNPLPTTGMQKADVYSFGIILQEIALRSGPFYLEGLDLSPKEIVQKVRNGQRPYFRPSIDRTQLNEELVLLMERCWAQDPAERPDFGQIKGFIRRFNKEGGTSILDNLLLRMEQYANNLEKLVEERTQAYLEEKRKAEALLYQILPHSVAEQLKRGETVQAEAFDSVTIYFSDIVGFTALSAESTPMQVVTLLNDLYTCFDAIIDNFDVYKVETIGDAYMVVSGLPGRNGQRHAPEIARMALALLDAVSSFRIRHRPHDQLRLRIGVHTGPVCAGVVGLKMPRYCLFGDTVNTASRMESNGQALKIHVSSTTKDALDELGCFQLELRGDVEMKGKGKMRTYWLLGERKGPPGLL
As for `CCN(CC)C(=O)Cn1cc(S(=O)(=O)CC(=O)NCc2ccc3c(c2)OCO3)c2ccccc21`, the activation is 2.01%.

`COc1cccc(COC(=O)C2CCN(S(=O)(=O)c3cccs3)CC2)c1OC`: the activation is 1.88%.

For the compound `O=S1(=O)c2c(cccc2N2CCCCC2)O[C@H](COCc2ccccc2)CN1C1CC1`, the activation is 2.03%.

For `Cc1cnc(C)c(N2CCN(C(=O)C3CCC(=O)N(CCc4cccc(F)c4)C3)CC2)n1` (stereo not drawn), the activation was 1.57%.

Regarding `CCN(CC)C(=O)C(=O)c1cn(CC(=O)NCc2ccc3c(c2)OCO3)c2ccccc12`, the activation is -1.28%.

Turning to `O=C(NC(=S)Nc1cccc(-c2ccc(CO)o2)c1)c1cccs1`, the activation was 3.14%.

On to `Cc1c2cnn(CC(=O)NCc3ccccn3)c(=O)c2c(C)n1Cc1ccc(Cl)cc1`, for which the activation was 0.59%.

`CC(C)OC(=O)c1sc2nc3c(cc2c1N)C(=O)CCC3`: the activation was 16.4%.

Consider `c1ccc(CSc2ncnc3c2sc2nc(N4CCOCC4)c4c(c23)CCCC4)cc1`, for which the activation is -0.49%.

With `COc1cccc2cc(C(C)N(CCCN3CCOCC3)C(=O)Nc3ccc(Cl)cc3)oc12` (stereo not drawn), the activation is 2.29%.

Regarding `O=C1CC(=O)Nc2cc(S(=O)(=O)N3CCN(c4cccc(C(F)(F)F)c4)CC3)ccc2N1`, the activation is 1.05%.

With `CCOc1c(Br)cc(/C=C2\C(=O)N(CCC#N)N=C2C)cc1OC`, the activation is 51.6% (active).

For `COc1ccc(-n2c(SCC(=O)Nc3ccc4c(c3)OCCO4)nnc2-c2ccc(Cl)cc2)cc1`, the activation is -4.33%.

Turning to `Cn1c(=O)c2c(SCC(=O)NCC3CCCO3)nc(CC(C)(C)C)nc2n(C)c1=O` (stereo not drawn), the activation was 4.44%.

As to `O=C(Cn1nnc(-c2ccc3c(c2)OCO3)n1)NCc1ccco1`, the activation is -0.02%.

As for `COC(=O)CCNC(=O)c1ccc2[nH]c(C)c(C)c2c1`, the activation was 2.4%.

Turning to `Cc1ccc(C(=O)COC(=O)CCCC(=O)NC2CCCCC2)cc1[N+](=O)[O-]`, the activation is -3.79%.

With `COc1cc(/C=C2/C(=O)ON=C2C)ccc1OCc1ccccc1F`, the activation is 37.2% (active).

On to `CCc1nn(CCCC(=O)NC(C)c2ccccc2)c(=O)c2cc3occc3n12` (stereo not drawn), for which the activation was -9.68%.

For `COCCn1c(CN2CCC(Cc3ccccc3)CC2)nc2c1c(=O)n(C)c(=O)n2C`, the activation is -2.04%.

`CC(C)[C@H](NC(=O)c1ccc(F)cc1)C(=O)OCC(=O)NC(=O)c1cccn1C`: the activation is -6.93%.

With `C[C@H]1NS(=O)(=O)c2cc(Cl)ccc2O[C@@H]1c1ccccc1`, the activation is 1.13%.

Take `CC(=O)NC(Cc1ccc(F)cc1)C(=O)O` (stereo not drawn): the activation is 7.58%.

On to `CC(NCc1nc2ccccc2n1C)C12CC3CC(CC(C3)C1)C2` (stereo not drawn), for which the activation is -3.22%.

As for `C=CCn1nc(C(=O)OCC)cc1-c1sc(NC(=O)c2ccccc2)nc1C`, the activation is 3.57%.

`O=C(NCCc1ccco1)c1nn(Cc2ccccc2)c(=O)c2ccccc12`: the activation is 49.5% (active).

For the compound `Cc1ccc(C(=O)N2CCCC2)c(F)c1F`, the activation was 0.58%.

As for `Cc1cc(C)n(-c2nc(O)cc(=O)[nH]2)n1`, the activation was 6.13%.

With `CCCC(c1nnnn1C(C)(C)C)N1CCN(Cc2ccccc2)CC1` (stereo not drawn), the activation is -1.17%.

Consider `CCCc1nn(C)c2c(=O)[nH]c(-c3cc(S(N)(=O)=O)ccc3OCC)nc12`, for which the activation is 55% (active).

Consider `O=C(NCc1ccncc1)C1CCCN(S(=O)(=O)c2ccc(Br)cc2)C1` (stereo not drawn), for which the activation was -0.66%.

Regarding `NC(=O)NC(=O)C(OC(=O)CCNS(=O)(=O)c1ccccc1)c1ccccc1` (stereo not drawn), the activation is 0.79%.

As to `COc1ccc(S(=O)(=O)N2CCOCC2)cc1NC(=O)CSc1nnc(NC2CC2)s1`, the activation is 56.9% (active).

On to `CC1(c2ccc(Cl)cc2Cl)NC(=O)N(CC(=O)Nc2cccnc2Cl)C1=O` (stereo not drawn), for which the activation was 3.74%.

Regarding `COC(=O)CN(c1cccc(C(C)=O)c1)S(C)(=O)=O`, the activation is -0.3%.

With `Cc1ccc(NC(=O)CSCC(=O)N2CCOCC2)cc1`, the activation was 2.72%.

`CC(=O)Nc1ccc(NC(=O)CSc2nnnn2-c2ccccc2F)cc1`: the activation is -2.78%.

Take `COC(=O)c1ccc2ccccc2c1OC1OC(CO)C(O)C(O)C1NC(C)=O` (stereo not drawn): the activation is 1.14%.

Consider `COc1cc(CCC(=O)N2CCN(c3ccccc3Cl)CC2)cc(OC)c1OC`, for which the activation was -3.86%.

`CCN(C(=O)COC(=O)c1c(NC(C)=O)sc(C)c1C)C1CCS(=O)(=O)C1` (stereo not drawn): the activation is -6.94%.

As to `Nc1ncnc(Nc2cccc(Cl)c2Cl)n1`, the activation was 1.89%.

For the compound `CC(=O)c1cccc(-n2nnnc2SCC(=O)NNC(=O)C2CCCCC2)c1`, the activation was 1.65%.

Turning to `COc1cc(CNc2ncn[nH]2)ccc1OCc1ccccc1C`, the activation is -2.6%.

With `CC(C)n1c(-c2ccncc2)n[nH]c1=S`, the activation is 5.74%.

For `Cc1cccc(C(=O)NC2CCN(CC(=O)Nc3cccc(Cl)c3)CC2)c1`, the activation is 1.44%.

As for `CCC/C(C)=N\Nc1nc2c(c(=O)n(C)c(=O)n2C)n1C`, the activation is -1.79%.

For the compound `Cc1ccc(CN(N=Nc2nonc2N)c2nonc2N)c(C)c1`, the activation was 42.7% (active).

Take `O=C(NCc1cc(C(F)(F)F)cc(C(F)(F)F)c1)C1CC(c2cccc(F)c2)=NO1` (stereo not drawn): the activation is 4.68%.

Consider `CCn1c(/C=C/Nc2ccccc2)[n+](CC)c2ccc(C(=O)OCC(F)(F)F)cc21`, for which the activation is -2.59%.

With `N#Cc1ccc(C(=O)Nc2nc(-c3cccs3)c(C(=O)C(F)(F)F)s2)cc1`, the activation is -0.02%.

In the case of `CN(CC(=O)Nc1ccccc1Cl)C(=O)COc1cccc2c1OC(C)(C)C2`, the activation was -1.31%.

As for `CCc1ccccc1S(=O)(=O)Cc1ccc(C(=O)NCCc2ccccc2)o1`, the activation was 2.27%.

Regarding `O=c1c2ccccc2c(-c2ccc(Br)cc2)nn1Cc1ccccc1`, the activation is 0.94%.

Take `COc1ccc(C2c3ccc(O)cc3Oc3ncn(CCCO)c(=N)c32)cc1OC` (stereo not drawn): the activation is 2.6%.

For `C[C@@H]1COc2cccc(N3CCCC3)c2S(=O)(=O)N1C`, the activation was 0.41%.

For `COc1ccc(S(=O)(=O)N2CCOCC2)cc1NC(=O)CSc1cc(C)ccc1C`, the activation is -3.41%.

Consider `O=C(CCCN1C(=O)C2C3C=CC(C3)C2C1=O)N1CCN(c2ccccc2)CC1` (stereo not drawn), for which the activation was 6.38%.

Regarding `Cc1ccc(C)n1-c1ccncc1`, the activation was 1.81%.

These data come from PubChem BioAssay AID1920062 (Sanford-Burnham Center for Chemical Genomics, 2024).
